The record followed here is PubChem BioAssay (NCI).

The structures appear in SMILES notation. Where “and” joins values, the source holds several entries; their conditions need not be identical. Identical values can stand only once. Compounds without any hit were thinned out: in the full panel of roughly 83,000, 20% have a hit.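 Each cell line was grown in a 96-well plate and treated with one concentration of compound for 48 hours. Values below 10 were considered active.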 Calls of active or inactive are those of the source.

Test systems include NCI-H23 lung; NCI-H522 lung; 786-0 renal; MDA-MB-231 breast; UACC-62 melanoma; LOX IMVI melanoma; CCRF-CEM leukemia; MOLT-4 leukemia; SR leukemia; OVCAR-8 ovarian; OVCAR-5 ovarian; OVCAR-4 ovarian; SK-OV-3 ovarian; IGROV1 ovarian; HS 578T breast; T-47D breast; SW-620 colon; MCF7 breast; HCT-116 colon; KM12 colon.
What all share (test): NCI-60 one-dose screen, 48 h (100 = growth as untreated, 0 = no growth, -100 = all killed)
What all share (conditions): 10 µM

As to `CC1=C2C(=O)[C@](C)(CO)C=C2C(=O)[C@](C)(O)C12CC2`, the growth was -14.8% (active) in the experiment with NCI-H23 lung; -34.7% (active) with NCI-H522 lung; 5.58% (active) with 786-0 renal; 24.6% (inactive) in the experiment with MDA-MB-231 breast; 7.31% (active) in the experiment with UACC-62 melanoma; -25.9% (active) in the experiment with LOX IMVI melanoma. For the same compound, the growth in the experiment on CCRF-CEM leukemia is 13.9% (inactive); in the experiment on MOLT-4 leukemia it was 27.3% (inactive); in the experiment on SR leukemia it was 12.8% (inactive); in the experiment on OVCAR-8 ovarian, 33% (inactive); in the experiment on OVCAR-5 ovarian, 10.2% (inactive); in the experiment on OVCAR-4 ovarian it was 44.4% (inactive). For the same compound, the growth was 24.2% (inactive) in the experiment with SK-OV-3 ovarian; 18.9% (inactive) in the experiment with IGROV1 ovarian; 80.4% (inactive) with HS 578T breast; 6.69% (active) with T-47D breast; 9.68% (active) with SW-620 colon; 1.34% (active) in the experiment on MCF7 breast. The growth in the experiment on HCT-116 colon was 5.03% (active); in the experiment on KM12 colon, 31.9% (inactive).

Regarding `CC1=C(CCC=NNC(N)=O)C2=C(C)C3(CC3)[C@@](C)(O)C(=O)C2=C1`, the growth with NCI-H23 lung is -35.2% (active); in the experiment on NCI-H522 lung it was -62% (active); in the experiment on 786-0 renal it was -37.6% (active); in the experiment on MDA-MB-231 breast, -5% (active); with UACC-62 melanoma it was -54.9% (active); in the experiment with LOX IMVI melanoma, -31.9% (active). In addition, the growth was 26.6% (inactive) in the experiment on CCRF-CEM leukemia; 47.2% (inactive) in the experiment with MOLT-4 leukemia; 29.9% (inactive) with SR leukemia; -36.1% (active) with OVCAR-8 ovarian; -6.93% (active) in the experiment with OVCAR-5 ovarian; -33.3% (active) with OVCAR-4 ovarian. Besides, the growth with SK-OV-3 ovarian was -52.1% (active); in the experiment with IGROV1 ovarian, -17.8% (active); in the experiment with HS 578T breast, -23.6% (active); in the experiment with T-47D breast, -9.73% (active); in the experiment with SW-620 colon, 55.4% (inactive); with MCF7 breast it was 6.29% (active). In addition, the results for the growth in the experiment on HCT-116 colon and in the experiment on KM12 colon were 1.32% (active) and 6.64% (active), respectively.

Regarding `C/C=C/CC(C)C(O)[C@H](NC(=O)[C@@H]1CCCN1C(=O)C(C)(C)NC(=O)CCCCCCCCC)C(=O)NC(C)(C)C(=O)N[C@@H](CCC(N)=O)C(=O)N[C@H](CCC(N)=O)C(=O)NC(C)(C)C(=O)NC(C)(C)C(=O)N[C@@H](CCC(N)=O)C(=O)N[C@H](CC(C)C)C(=O)N[C@H](CO)CC(C)C` (stereo not given in full), the growth in the experiment on NCI-H23 lung is 37.1% (inactive) and -16.1% (active); with NCI-H522 lung, -41.2% (active) and -62.8% (active); in the experiment on 786-0 renal it was 14.2% (inactive) and -83.8% (active); in the experiment with MDA-MB-231 breast, 6.89% (active) and -91.8% (active); in the experiment on UACC-62 melanoma, -0.972% (active) and -81.2% (active); in the experiment with LOX IMVI melanoma, -78.5% (active) and -80.2% (active). The growth in the experiment on CCRF-CEM leukemia was -12.7% (active) and -38.8% (active); in the experiment on MOLT-4 leukemia, -48.2% (active) and -23.8% (active); with SR leukemia, -57.3% (active) and 12.2% (inactive); in the experiment on OVCAR-8 ovarian, 16.4% (inactive) and 4.24% (active); in the experiment with OVCAR-5 ovarian, 50.4% (inactive) and -66.8% (active); in the experiment with OVCAR-4 ovarian, 60% (inactive) and 47.2% (inactive). Further, the growth is 61.8% (inactive) and 50.9% (inactive) in the experiment with SK-OV-3 ovarian; 30.5% (inactive) and 5.27% (active) with IGROV1 ovarian; -36.6% (active) and -60.1% (active) in the experiment with HS 578T breast; 24.8% (inactive) and 10.8% (inactive) in the experiment on T-47D breast; 33.1% (inactive) and 15.3% (inactive) with SW-620 colon; 2.98% (active) and -45.1% (active) in the experiment on MCF7 breast. The growth is 13.1% (inactive) and 6.15% (active) in the experiment with HCT-116 colon; -75.9% (active) and -59% (active) in the experiment on KM12 colon.

`C[C@@H]1CCC/C=C/[C@H]2C[C@@H](O)C[C@@H]2[C@@H](O)/C=C/C(=O)O1`: the growth in the experiment on NCI-H23 lung is 5.85% (active); in the experiment with NCI-H522 lung, -26.3% (active); in the experiment on 786-0 renal, -31.4% (active); with MDA-MB-231 breast, -62.2% (active); in the experiment on UACC-62 melanoma it was 25.9% (inactive); in the experiment with LOX IMVI melanoma, -70% (active). Besides, the growth in the experiment with CCRF-CEM leukemia was 12.3% (inactive); in the experiment on MOLT-4 leukemia it was 1.42% (active); in the experiment with SR leukemia it was 1.7% (active); with OVCAR-8 ovarian, 3.04% (active); in the experiment on OVCAR-5 ovarian, 30.5% (inactive); in the experiment with OVCAR-4 ovarian it was 22.1% (inactive). For the same compound, the growth was 8.48% (active) with SK-OV-3 ovarian; 5.5% (active) in the experiment with IGROV1 ovarian; 42% (inactive) with HS 578T breast; 7.4% (active) in the experiment on T-47D breast; 10.3% (inactive) with SW-620 colon; 10.8% (inactive) with MCF7 breast. The growth is -1.47% (active) in the experiment with HCT-116 colon and 14.9% (inactive) in the experiment on KM12 colon.

Consider `CC1=C2C(=C[C@@](C)(COC(=O)c3ccc(S(=O)(=O)F)cc3)[C@@H]2OC(=O)c2ccc(S(=O)(=O)F)cc2)C(=O)[C@](C)(O)C12CC2`, for which the growth in the experiment with NCI-H23 lung is -21.4% (active); with NCI-H522 lung, -52% (active); in the experiment on 786-0 renal, -44.2% (active); with MDA-MB-231 breast it was 1.44% (active); in the experiment on UACC-62 melanoma, -38.7% (active); in the experiment on LOX IMVI melanoma, 6.84% (active). Moreover, the growth was 36.3% (inactive) with CCRF-CEM leukemia; 23.4% (inactive) in the experiment on MOLT-4 leukemia; 16.3% (inactive) in the experiment on SR leukemia; 5.91% (active) with OVCAR-8 ovarian; 4.81% (active) in the experiment with OVCAR-5 ovarian; -9.11% (active) in the experiment with OVCAR-4 ovarian. The growth in the experiment on SK-OV-3 ovarian was -9.96% (active); with IGROV1 ovarian, 0.149% (active); with HS 578T breast, 33.4% (inactive); with T-47D breast, -20% (active); in the experiment on SW-620 colon, -3.99% (active); in the experiment with MCF7 breast, 6.34% (active). For the same compound, the growth in the experiment on HCT-116 colon was 0.583% (active); in the experiment with KM12 colon, 28.2% (inactive).

On to `COC1[C@@H]2C[C@H]3C(C)(C)O[C@@](C/C=C(/C)C(=O)O)(C2=O)[C@]32Oc3c(CC=C(C)C)c4c(c(O)c3C(=O)[C@H]12)C=CC(C)(C)O4` (stereo not given in full), for which the growth was -64.5% (active) in the experiment on NCI-H23 lung; -68.6% (active) in the experiment with NCI-H522 lung; -50.8% (active) in the experiment on 786-0 renal; -18.3% (active) in the experiment with MDA-MB-231 breast; -70% (active) with UACC-62 melanoma; -97.2% (active) in the experiment on LOX IMVI melanoma. The growth is -1.89% (active) with CCRF-CEM leukemia; -8.14% (active) with MOLT-4 leukemia; 1.28% (active) in the experiment on SR leukemia; -58.5% (active) in the experiment on OVCAR-8 ovarian; -40% (active) in the experiment on OVCAR-5 ovarian; -33.7% (active) in the experiment on OVCAR-4 ovarian. Moreover, the growth was 13.7% (inactive) with SK-OV-3 ovarian; -26% (active) with IGROV1 ovarian; 22.9% (inactive) in the experiment on HS 578T breast; -27.2% (active) in the experiment with T-47D breast; -14.7% (active) in the experiment on SW-620 colon; -78.8% (active) in the experiment with MCF7 breast. Also, the growth is -61.4% (active) with HCT-116 colon and -84.3% (active) in the experiment on KM12 colon.

As for `COc1cccc2c1cc([N+](=O)[O-])c1c(C(=O)O)cc3c(c12)OCO3`, the growth in the experiment with NCI-H23 lung was 102% (inactive); in the experiment on NCI-H522 lung, 95.9% (inactive); in the experiment with 786-0 renal, 109% (inactive); in the experiment with MDA-MB-231 breast it was 106% (inactive); with UACC-62 melanoma, 103% (inactive); in the experiment with LOX IMVI melanoma, 100% (inactive). The growth is 96.6% (inactive) in the experiment on CCRF-CEM leukemia; 99.6% (inactive) in the experiment on MOLT-4 leukemia; 106% (inactive) with SR leukemia; 102% (inactive) in the experiment on OVCAR-8 ovarian; 106% (inactive) in the experiment with OVCAR-5 ovarian; 108% (inactive) with OVCAR-4 ovarian. The growth in the experiment on SK-OV-3 ovarian was 113% (inactive); in the experiment with IGROV1 ovarian, 106% (inactive); with HS 578T breast it was 105% (inactive); with T-47D breast, 95.8% (inactive); in the experiment on SW-620 colon, 101% (inactive); with MCF7 breast, 94.9% (inactive). In addition, the growth in the experiment on HCT-116 colon was 101% (inactive); in the experiment with KM12 colon it was 104% (inactive).
